From PubChem BioAssay (NCATS)
Several values for one entry are separate records, joined by “and”; a condition that tells them apart may be missing. Identical values can stand only once. Results filed as inconclusive are left out. Activity calls are given as the source filed them. The call rests on the fitted dose curve; in most records, active means well fitted curve in the direction sought with a large enough effect; inconclusive means small, poorly fitted or top-dose-only effect, or another doubt; inactive means no such curve, though single readings can be large or run the other way.
On the % scale 0 is the no-effect control and ±100 the full control effect; potency means the concentration at half of the fitted maximal effect.

Experiment: qHTS Assay for Identifying Gametocytocidal Compounds (AID 743244);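 on max response: actives lower the fluorescent signal which means gametocytes are killed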
Conditions: P. falciparum 3D7 stage III-V gametocytes, alamarBlue, 72 h; max response: hits give low values
Summary of the method: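 Stage III-V P. falciparum 3D7 gametocytes, 20,000 per well, were exposed to compounds for 72 h at 37C, 5% CO2. AlamarBlue was then added for 24 h and viability was read as fluorescence at Ex 525/Em 598 nm.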
In the case of `Nc1nc2ncc(CNc3ccc(C(=O)N[C@@H](CCC(=O)O)C(=O)O)cc3)nc2c(=O)[nH]1`, the max response is reported as 17.9% (inactive). In the case of `COC(=O)[C@@H]1CC2=CC(=O)CC[C@]2(C)[C@@]23O[C@@H]2C[C@@]2(C)[C@@H](CC[C@@]24CCC(=O)O4)[C@H]13`, the max response is reported as 1.84% (inactive). For `CCCN1CCCC[C@H]1C(=O)Nc1c(C)cccc1C`, the max response was -10.7% (inactive). With `CCOc1ccc(NC(=O)CC(C)O)cc1` (configuration not stated) the max response was -2.08% (inactive). With `C[C@H](CCC(=O)O)[C@H]1CC[C@H]2[C@@H]3C(=O)C[C@@H]4CC(=O)CC[C@]4(C)[C@H]3CC(=O)[C@]12C` the max response was 6.84% (inactive). In the case of `COc1cc(/C=C/C(=O)O[C@H]2CC[C@]34C[C@]35CC[C@]3(C)[C@@H]([C@H](C)CCC=C(C)C)CC[C@@]3(C)[C@@H]5CC[C@H]4C2(C)C)ccc1O`, the max response is reported as -6.26% (inactive) and 0.13% (inactive). For `CC(=O)N(O)CCCCCNC(=O)CCC(=O)N(O)CCCCCNC(=O)CCC(=O)N(O)CCCCCN`, the max response was 17.5% (inactive). For `CN=C(NC#N)NCCSCc1csc(N=C(N)N)n1`, the max response was 5.67% (inactive). For `CN(C/C=C/c1ccccc1)Cc1cccc2ccccc12`, the max response was 6.22% (inactive). For `C=C1C[C@H]2[C@@H]3C=C(C)C4=CC(=O)CC[C@]4(C)[C@H]3CC[C@]2(C)[C@@]1(OC(C)=O)C(C)=O`, the max response was 18% (inactive). For `C#C[C@]1(OC(C)=O)CC[C@H]2[C@@H]3CCC4=C[C@@H](OC(C)=O)CC[C@@H]4[C@H]3CC[C@@]21C`, the max response was -2.21% (inactive) and -10.1% (inactive). In the case of `COc1cc(-c2ccc(=O)[nH]n2)ccc1OC(F)F`, the max response is reported as -3.31% (inactive). For `Cc1c(C(C)C)c(=O)n(-c2ccccc2)n1C`, the max response was 39.2% (inactive). For `O=C(COc1ccc(Cl)cc1)N1CCN(Cc2ccc3c(c2)OCO3)CC1`, the max response was -7.26% (inactive). For `CC(=O)OCC(=O)[C@@]1(O)[C@H](C)C[C@H]2[C@@H]3CCC4=CC(=O)C=C[C@]4(C)[C@@]3(F)[C@@H](O)C[C@@]21C`, the max response was 9.89% (inactive) and -3.15% (inactive). For `CCN(CC)C(=O)/C(C#N)=C/c1cc(O)c(O)c([N+](=O)[O-])c1`, the max response was -6.8% (inactive). In the case of `COc1cc(C(=S)N2CCOCC2)cc(OC)c1OC`, the max response is reported as 7.8% (inactive). In the case of `COc1c2occc2c(OC)c2c(=O)cc(C)oc12`, the max response is reported as 22.1% (inactive). For `CC(C)(C)CC(C)(C)c1ccc(OCCOCC[N+](C)(C)Cc2ccccc2)cc1`, the Potency was 8.91 µM (active). For `C[C@@H]1C[C@H]2[C@@H]3CCC4=CC(=O)C=C[C@]4(C)[C@@]3(F)[C@@H](O)C[C@]2(C)[C@H]1C(=O)CO`, the max response was 9.79% (inactive). For `O=c1[nH]c(=O)n([C@H]2C[C@H](O)[C@@H](CO)O2)cc1C(F)(F)F`, the max response was 15% (inactive). For `Nc1ccc(C(=O)Nc2ccccc2N)cc1`, the max response was 0.176% (inactive). In the case of `CCCCC(=O)O[C@]1(C(=O)CO)CC[C@H]2[C@@H]3CCC4=CC(=O)CC[C@]4(C)[C@H]3[C@@H](O)C[C@@]21C`, the max response is reported as 5.31% (inactive). In the case of `CC(C)(C)NC(=O)[C@@H]1CN(Cc2cccnc2)CCN1C[C@@H](O)C[C@@H](Cc1ccccc1)C(=O)N[C@H]1c2ccccc2C[C@H]1O`, the max response is reported as 5.54% (inactive). For `O=C(OCCOCCO)c1ccccc1Nc1cccc(C(F)(F)F)c1`, the max response was 12.2% (inactive). For `Oc1cc(O)c2c(c1)O[C@H](c1ccc(O)c(O)c1)[C@H](O)C2`, the max response was 2.48% (inactive). For `CCOc1ccc(Cc2nccc3cc(OCC)c(OCC)cc23)cc1OCC`, the max response was 10.4% (inactive). In the case of `COc1cc(OC)cc(OC)c1`, the max response is reported as 0.294% (inactive). In the case of `Cc1ccc(Nc2c(F)cccc2Cl)c(CC(=O)O)c1`, the max response is reported as 0.561% (inactive). In the case of `NCCC(O)(P(=O)(O)O)P(=O)(O)O`, the max response is reported as 1.74% (inactive). With `CC(=O)c1ccc2c(c1)N(CCCN1CCC(CCO)CC1)c1ccccc1S2` the max response was -4.88% (inactive). For `C[C@]12CCC(=O)C=C1[C@@H]1C[C@@H]1[C@H]1[C@@H]3[C@@H]4C[C@@H]4[C@@]4(CCC(=O)O4)[C@@]3(C)CC[C@@H]12`, the max response was 5.27% (inactive). In the case of `O=S1(=O)c2cccc3cccc(c23)N1CCCN1CCN(c2ccc(F)cc2)CC1`, the max response is reported as 13.8% (inactive). In the case of `Oc1c(I)cc(Cl)c2cccnc12`, the Potency is reported as 7.94 µM (active). For `CC1(C)O[C@@H]2C[C@H]3[C@@H]4C[C@H](F)C5=CC(=O)CC[C@]5(C)[C@H]4[C@@H](O)C[C@]3(C)[C@]2(C(=O)CO)O1`, the max response was 1.24% (inactive). In the case of `Nc1ccc(/C=C/c2ccc(N)cc2S(=O)(=O)O)c(S(=O)(=O)O)c1`, the max response is reported as 1.42% (inactive). In the case of `Cc1cc(O)c(C(C)C)cc1Cl`, the max response is reported as -3.92% (inactive).
